The entries come from a sample that favours hits as a whole.
IDE exosite inh: displaces the probe from the exo-site of human IDE; z-score at 20 µM; P14735; 6.3% of 17,000 active; AID 1259349; purified IDE, FL-6b probe fluorescence polarization; hits give low values;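 active = z-score of -3 or lower, meaning strong loss of probe binding signal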;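 also: His-tagged human IDE residues 42-1019 made in E. coli with 30 nM FL-6b probe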
Target sequence (P14735 42-1019 limits assumed): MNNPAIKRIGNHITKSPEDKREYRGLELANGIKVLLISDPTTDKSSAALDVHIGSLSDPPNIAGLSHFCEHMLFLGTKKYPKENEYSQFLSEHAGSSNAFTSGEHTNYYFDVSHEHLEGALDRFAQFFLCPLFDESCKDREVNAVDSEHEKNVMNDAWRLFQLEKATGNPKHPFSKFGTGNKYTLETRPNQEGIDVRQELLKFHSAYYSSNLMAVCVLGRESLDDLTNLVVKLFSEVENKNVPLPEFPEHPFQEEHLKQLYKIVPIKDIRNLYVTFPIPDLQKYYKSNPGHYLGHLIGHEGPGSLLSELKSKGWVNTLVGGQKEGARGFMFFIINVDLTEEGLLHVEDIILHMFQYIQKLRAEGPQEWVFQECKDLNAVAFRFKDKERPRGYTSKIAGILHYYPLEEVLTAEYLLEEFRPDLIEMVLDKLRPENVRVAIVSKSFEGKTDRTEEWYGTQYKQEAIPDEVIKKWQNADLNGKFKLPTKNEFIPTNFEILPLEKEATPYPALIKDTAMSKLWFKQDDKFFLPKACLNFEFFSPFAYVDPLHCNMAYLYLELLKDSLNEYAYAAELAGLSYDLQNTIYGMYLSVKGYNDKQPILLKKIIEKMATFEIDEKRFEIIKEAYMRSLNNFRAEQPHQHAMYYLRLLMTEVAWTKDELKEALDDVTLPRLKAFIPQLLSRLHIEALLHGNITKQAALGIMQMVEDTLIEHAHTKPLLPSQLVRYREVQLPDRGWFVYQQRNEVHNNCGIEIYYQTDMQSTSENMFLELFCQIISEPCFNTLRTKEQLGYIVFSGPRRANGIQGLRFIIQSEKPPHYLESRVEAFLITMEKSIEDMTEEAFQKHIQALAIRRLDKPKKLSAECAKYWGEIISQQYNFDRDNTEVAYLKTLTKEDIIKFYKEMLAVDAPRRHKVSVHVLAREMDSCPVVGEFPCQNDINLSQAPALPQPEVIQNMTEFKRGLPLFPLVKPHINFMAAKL
Active calls of the source: *.

SMILES	IDE exosite inh
O=S(=O)(c1ccc(-c2ccccc2)cc1)N1C[C@@H]2N[C@H](C1)C2c1ccc(-c2ccncc2)cc1 (stereo partly specified)	1.1
CCC(=O)N1[C@H](C#N)[C@H](c2ccccc2-c2cccc(C)c2)[C@@H]1CO	0.86
O=C(C1CCCCC1)N1CC(=O)N2[C@H](CO)[C@H](c3ccc(C#Cc4cccc(F)c4)cc3)[C@@H]2C1	0.66
COCC(=O)N1CCCCN2[C@@H](CO)[C@@H](c3ccc(C#Cc4ccccc4)cc3)[C@@H]2C1	-8.5*
CC(C)CC#Cc1ccc([C@@H]2[C@@H](CO)N3C(=O)CN(S(C)(=O)=O)C[C@H]23)cc1	2.2
C[C@@H]1CN([C@H](C)CO)S(=O)(=O)c2ccc(-c3ccncc3)cc2O[C@H]1CN(C)S(C)(=O)=O	-0.94
CN(C)CC(=O)N1[C@H](C#N)[C@@H](c2ccccc2-c2ccccc2F)[C@@H]1CO	-0.56
CC(C)NC(=O)N1[C@H](CO)[C@H]2c3ccccc3N(C)C[C@H]21	3.6
C/C=C/c1ccc([C@@H]2[C@@H](CO)N3C(=O)CN(C(=O)c4ccccc4)C[C@H]23)cc1	0.25
O=C(CC1CC1)N1CC(=O)N2[C@H](C1)[C@H](c1ccc(C#Cc3ccccc3)cc1)[C@@H]2CO	-16*
O=C(C1CCC1)N1CC(=O)N2[C@@H](CO)[C@@H](c3ccc(-c4ccccc4F)cc3)[C@@H]2C1	-5.6*
COCC(=O)N1[C@H](C#N)[C@H](c2ccccc2-c2cccc(C)c2)[C@@H]1CO	-0.14
COc1ccc(-c2ccc([C@H]3[C@@H](CO)N4CCCCN(C(=O)NC(C)C)C[C@@H]34)cc2)cc1	-6.3*
CCCC#Cc1ccc([C@H]2[C@H]3CN(C(=O)CN4CCOCC4)CC(=O)N3[C@H]2CO)cc1	4.6
O=C(Nc1ccccc1)N1CC(=O)N2[C@H](CO)[C@H](c3ccc(C#CC4CCCCC4)cc3)[C@@H]2C1	1.1
O=C(c1cnccn1)N1CC(=O)N2[C@@H](CO)[C@@H](c3ccc(C#CC4CCCCC4)cc3)[C@@H]2C1	-0.13
CN(C)C(=O)c1cccc(-c2ccc(C3[C@@H]4CN(C(=O)c5cnccn5)C[C@H]3N4)cc2)c1 (stereo partly specified)	0.092
OC[C@@H]1[C@@H](c2ccc(C#Cc3ccccc3)cc2)[C@@H]2CN(Cc3cncnc3)CCCCN12	-6.4*
COc1cccc(C#Cc2ccc([C@@H]3[C@@H](CO)N4C(=O)CN(C(=O)c5ccncc5)C[C@H]34)cc2)c1	-1.5
COCC(=O)N1CCCCN2[C@H](CO)[C@H](c3ccc(C#Cc4cccnc4)cc3)[C@@H]2C1	-3.1*
COc1ccc(C#Cc2ccc([C@@H]3[C@@H](CO)N4C(=O)CN(C(=O)Nc5ccccc5F)C[C@H]34)cc2)cc1	2.2
CS(=O)(=O)N1CC(=O)N2[C@@H](CO)[C@H](c3ccc(C#CCC4CCCC4)cc3)[C@@H]2C1	0.99
CCCNC(=O)Nc1ccc2c(c1)OC[C@@H](C)N(C(=O)C1CCOCC1)C[C@@H](C)[C@@H](OC)CN(C)C2=O	0.59
COc1ccccc1NC(=O)N1CCCCN2[C@H](C1)[C@H](c1ccc(-c3ccc(C)cc3)cc1)[C@@H]2CO	1.2
COc1ccc2c3c(n(C)c2c1)[C@H](CO)N(CC1CC1)CC31CN(C(=O)c2ccc3c(c2)OCO3)C1	0.53
SMILES	IDE exosite inh
COc1ccccc1C#Cc1ccc([C@@H]2[C@@H](CO)N3CCCCN(C(=O)C4CCC4)C[C@H]23)cc1	-8.3*
OC[C@@H]1[C@@H](c2ccc(-c3cccnc3)cc2)[C@@H]2CN(Cc3ccccn3)CCCCN12	-2.9
N#C[C@@H]1N[C@H](CO)[C@@H]1c1ccc(-c2ccccc2F)cc1	4.7
C[C@@H]1CN([C@H](C)CO)C(=O)c2cc(N(C)C)ccc2O[C@@H](C)CCCCO[C@H]1CN(C)S(=O)(=O)c1ccc(F)cc1	0.17
O=C1CN(S(=O)(=O)Cc2ccccc2)C[C@H]2[C@H](c3ccc(C#Cc4cccc(F)c4)cc3)[C@H](CO)N12	0.85
O=C(NC1CCCCC1)N1CC(=O)N2[C@H](CO)[C@@H](c3ccc(-c4cccc(F)c4)cc3)[C@H]2C1	-1.6
COC(=O)C[C@@H]1C[C@H]2c3cc(N)ccc3O[C@H]2[C@@H](CO)O1	-0.54
O=C(Cc1cccnc1)N1CC2(C1)[C@@H](c1ccccc1)[C@H](CO)N2C(=O)C1CCOCC1	1.3
O=C(NC[C@@H]1[C@H](c2ccccc2)[C@H](CO)N1C(=O)C1CCC1)NC1CCCC1	-0.77
COc1ccc(C#Cc2ccc([C@@H]3[C@H]4CN(C(=O)c5ccc(F)cc5)CC(=O)N4[C@H]3CO)cc2)cc1	2.3
Cc1ccccc1-c1ccc(C2[C@H]3CNC[C@@H]2N3S(=O)(=O)c2ccc(F)cc2)cc1 (stereo partly specified)	0.51
O=C(Nc1ccccc1Cl)N1C[C@@H]2[C@H](c3ccccc31)[C@@H](CO)N2C(=O)c1cccnc1	2.8

Screening results from PubChem.
